22 compounds from PubChem BioAssay can be followed below.

A short description of experiment [1]: viability loss with induced miR-34 in A549 – imaging, A549 dox-inducible miR-34, nuclei and caspase counts, primary screen (AID 1347080;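 active = compounds whose cell count with miR-34 switched on is under 0.7 times the count with it off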). To be noted: A549 miR-34 inducible, Hoechst nuclei count, 48 h.
Experiment [2] in a line: MELAS cybrid and Rieske KO viability enhancers – cell-based, MELAS cybrids, Rieske KO mouse fibroblasts, CellTiter-Glo, primary screen (AID 1508586).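 Also: z relative to plate mean and SD of compound and empty wells.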 To be noted: low glucose. (In general: In ATP-based viability assays light output follows the ATP content of the culture.)
Where [3] appears, read: stronger effect = lower value, cell number ratio, induced over uninduced.
[4] abbreviates: measured here: relative caspase fold change +Dox/-Dox.
The mark [5] stands for this setting: measured here: total cells with miR-34 induction, stronger effect = lower value.
The mark [6] stands for this setting: measured here: total cells without miR-34 induction.
[7] abbreviates: MELAS cybrid survival, CellTiter-Glo 48 h, stronger effect = higher value.
Setting [8] is: Rieske KO mouse fibroblast survival, CellTiter-Glo 72 h.

Values joined by “and” are separate entries in the source; they are usually repeats but may differ in a detail not shown here. Identical values can stand only once. Active and inactive are the calls of the source.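 The calls were made as follows, unless noted: active = mean z-score across replicates of 1.96 or higher in either the MELAS or the Rieske mutant cell line; inactive = the rest.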
Also: test concentration not given here.

As to `CC1COC(Nc2ccc3ncnc(Nc4ccc(OCc5nccs5)c(Cl)c4)c3c2)=N1` (configuration not stated), the fold change is 0.841 (inactive) in experiment [1] (setting [3]) and 0.704 in experiment [1] (setting [4]). In addition, the values for the cell count in experiment [1] (setting [5]) and in experiment [1] (setting [6]) were 6940 and 8260, respectively. The z-score in experiment [2] (setting [7]) was 0.156 (inactive); in experiment [2] (setting [8]), -0.466.
In the case of `CN(C)C(=O)c1ccc(S(=O)(=O)c2ccc(NC(=O)C(C)(O)C(F)(F)F)c(Cl)c2)cc1` (configuration not stated), the fold change in experiment [1] (setting [3]) is 0.887 (inactive); in experiment [1] (setting [4]), 0.601. Besides, the cell count in experiment [1] (setting [5]) is 6480; in experiment [1] (setting [6]), 7310. The results for the z-score in experiment [2] (setting [7]) and in experiment [2] (setting [8]) were -0.391 (inactive) and -0.0234, respectively.
Turning to `Cc1cn(C2OC(CO)C(O)C2F)c(=O)[nH]c1=O` (configuration not stated), the fold change in experiment [1] (setting [3]) is 0.93 (inactive); in experiment [1] (setting [4]), 0.942. Also, the cell count in experiment [1] (setting [5]) turned out to be 9750; in experiment [1] (setting [6]), 10500. Besides, the z-score was -0.347 (inactive) in experiment [2] (setting [7]) and 0.612 in experiment [2] (setting [8]).
On to `O=C(c1cn(Cc2cncn2Cc2ccc(Br)cc2)cc1-c1cccc2ccccc12)N1CCOCC1`, for which the fold change in experiment [1] (setting [3]) was 0.999 (inactive); in experiment [1] (setting [4]), 0.553. Further, the cell count in experiment [1] (setting [5]) was 3260; in experiment [1] (setting [6]), 3270. Besides, the z-score in experiment [2] (setting [7]) was -0.128 (inactive); in experiment [2] (setting [8]) it was -1.26.
Regarding `O=C(Nc1cc(C(F)(F)F)ccc1N1CCCCC1)c1ccncc1`, the results for the fold change in experiment [1] (setting [3]) and in experiment [1] (setting [4]) were 0.916 (inactive) and 0.317, respectively. Also, the cell count in experiment [1] (setting [5]) is 7440; in experiment [1] (setting [6]) it was 8120. In addition, the z-score in experiment [2] (setting [7]) is -0.391 (inactive); in experiment [2] (setting [8]), 1.41.
As to `Cc1nc(NC(=O)N2CCCC2C(N)=O)sc1-c1csc(C(C)(C)C)n1` (configuration not stated), the fold change in experiment [1] (setting [3]) is 0.968 (inactive); in experiment [1] (setting [4]), 0.607. In addition, the cell count worked out at 6880 in experiment [1] (setting [5]) and 7100 in experiment [1] (setting [6]). In addition, the figures for the z-score in experiment [2] (setting [7]) and in experiment [2] (setting [8]) were -0.368 (inactive) and 0.104, respectively.
For the compound `CCNC(=O)CCCC=CCC1C(O)CC(O)C1C=CC(O)CCc1ccccc1` (configuration not stated), the fold change in experiment [1] (setting [3]) was 0.925 (inactive); in experiment [1] (setting [4]) it was 0.991. Moreover, the cell count is 6700 in experiment [1] (setting [5]) and 7250 in experiment [1] (setting [6]). Besides, the z-score was -0.401 (inactive) in experiment [2] (setting [7]) and -0.137 in experiment [2] (setting [8]).
`C=C1c2cccc(O)c2C(O)=C2C(=O)[C@]3(O)C(O)=C(C(N)=O)C(=O)C(N(C)C)[C@@H]3C(O)[C@H]12` (some centres not stated): the results for the fold change in experiment [1] (setting [3]) and in experiment [1] (setting [4]) were 0.858 (inactive) and 1.09, respectively. Moreover, the cell count amounted to 7630 in experiment [1] (setting [5]) and 8890 in experiment [1] (setting [6]). Further, the figures for the z-score in experiment [2] (setting [7]) and in experiment [2] (setting [8]) were 5.63 (active) and 0.965, respectively.
With `CC(C)C(=O)Oc1ccc(CO)cc1C(CCN(C(C)C)C(C)C)c1ccccc1` (configuration not stated), the fold change was 0.941 (inactive) in experiment [1] (setting [3]) and 0.385 in experiment [1] (setting [4]). For the same compound, the cell count in experiment [1] (setting [5]) amounted to 8240; in experiment [1] (setting [6]) it was 8760. Further, the z-score in experiment [2] (setting [7]) is 0.0306 (inactive); in experiment [2] (setting [8]) it was 0.055.
Consider `Cc1cc(Cn2cnc3c2CC(C(=O)O)N(C(=O)C(c2ccccc2)c2ccccc2)C3)ccc1N(C)C` (configuration not stated), for which the fold change was 0.92 (inactive) in experiment [1] (setting [3]) and 0.34 in experiment [1] (setting [4]). Also, the cell count in experiment [1] (setting [5]) stood at 8010; in experiment [1] (setting [6]) it was 8710. Moreover, the z-score is 0.9 (inactive) in experiment [2] (setting [7]) and -1.41 in experiment [2] (setting [8]).
Consider `OC(CNCC(O)[C@H]1CCc2cc(F)ccc2O1)[C@@H]1CCc2cc(F)ccc2O1` (some centres not stated), for which the fold change is 0.966 (inactive) in experiment [1] (setting [3]) and 0.954 in experiment [1] (setting [4]). The cell count came to 6580 in experiment [1] (setting [5]) and 6810 in experiment [1] (setting [6]). Further, the values for the z-score in experiment [2] (setting [7]) and in experiment [2] (setting [8]) were 1.33 (inactive) and 0.256, respectively.
With `COc1cc(=C2C=c3ccccc3=N2)[nH]c1=Cc1[nH]c(C)cc1C`, the fold change in experiment [1] (setting [3]) is 1.1 (inactive); in experiment [1] (setting [4]) it was 0.895. The cell count amounted to 1770 in experiment [1] (setting [5]) and 1620 in experiment [1] (setting [6]). For the same compound, the z-score is 2.25 (active) in experiment [2] (setting [7]) and -2.31 in experiment [2] (setting [8]).
As for `CC(=O)OCC(=O)[C@]1(O)CC[C@H]2[C@@H]3CCC4=CC(=O)CC[C@]4(C)[C@@H]3C(=O)C[C@@]21C`, the values for the fold change in experiment [1] (setting [3]) and in experiment [1] (setting [4]) were 0.938 (inactive) and 0.685, respectively. Besides, the cell count in experiment [1] (setting [5]) was found to be 9630; in experiment [1] (setting [6]), 10300. Besides, the z-score is -0.429 (inactive) in experiment [2] (setting [7]) and -0.073 in experiment [2] (setting [8]).
In the case of `CC1C[C@H]2[C@@H]3CCC4=CC(=O)C=C[C@]4(C)[C@]3(F)C(O)C[C@]2(C)[C@]1(O)C(=O)CO` (some centres not stated), the fold change was 0.886 (inactive) and 0.91 (inactive) in experiment [1] (setting [3]); 0.577 and 0.802 in experiment [1] (setting [4]). The cell count is 5440 and 5070 in experiment [1] (setting [5]); 6140 and 5570 in experiment [1] (setting [6]). The z-score is -0.338 (inactive) and -0.534 (inactive) in experiment [2] (setting [7]); 0.031 and -0.0341 in experiment [2] (setting [8]).
As to `CN(C)C(=O)C(O)C(Cc1ccccc1)NC(=O)c1cc2cc(Cl)ccc2[nH]1` (configuration not stated), the fold change is 0.959 (inactive) in experiment [1] (setting [3]) and 0.88 in experiment [1] (setting [4]). Also, the cell count in experiment [1] (setting [5]) came out at 8860; in experiment [1] (setting [6]) it was 9230. The z-score was -0.337 (inactive) in experiment [2] (setting [7]) and 0.715 in experiment [2] (setting [8]).
For `CNC(=C[N+](=O)[O-])NCCSCc1ccc(CN(C)C)o1`, the fold change in experiment [1] (setting [3]) was 0.921 (inactive); in experiment [1] (setting [4]) it was 0.82. Further, the cell count in experiment [1] (setting [5]) came out at 7800; in experiment [1] (setting [6]), 8470. The z-score in experiment [2] (setting [7]) was -0.3 (inactive); in experiment [2] (setting [8]), -0.112.
As to `OCc1ccc(OC2OC(CO)C(O)C(O)C2O)cc1` (configuration not stated), the fold change in experiment [1] (setting [3]) was 0.984 (inactive); in experiment [1] (setting [4]), 0.233. The cell count was 8280 in experiment [1] (setting [5]) and 8420 in experiment [1] (setting [6]). Also, the z-score was -0.247 (inactive) in experiment [2] (setting [7]) and -0.122 in experiment [2] (setting [8]).
As for `NC(Cc1cc(I)c(Oc2cc(I)c(O)c(I)c2)c(I)c1)C(=O)O` (configuration not stated), the fold change in experiment [1] (setting [3]) is 0.891 (inactive); in experiment [1] (setting [4]), 1.04. Moreover, the cell count stood at 8130 in experiment [1] (setting [5]) and 9130 in experiment [1] (setting [6]). In addition, the z-score in experiment [2] (setting [7]) is -0.238 (inactive); in experiment [2] (setting [8]) it was -1.06.
On to `CC(C)CC(NC(=O)C(CCc1ccccc1)NC(=O)CN1CCOCC1)C(=O)NC(Cc1ccccc1)C(=O)NC(CC(C)C)C(=O)[C@@]1(C)CO1` (some centres not stated), for which the fold change in experiment [1] (setting [3]) was 0.898 (inactive); in experiment [1] (setting [4]) it was 1.94. The cell count in experiment [1] (setting [5]) came to 778; in experiment [1] (setting [6]) it was 867. The z-score in experiment [2] (setting [7]) is -0.243 (inactive); in experiment [2] (setting [8]), -3.69.
Turning to `COc1ccc2cc1Oc1ccc(cc1)C[C@@H]1c3c(cc4c(c3Oc3cc5c(cc3OC)CCN(C)[C@@H]5C2)OCO4)CCN1C`, the fold change in experiment [1] (setting [3]) was 0.966 (inactive); in experiment [1] (setting [4]), 1.15. Further, the values for the cell count in experiment [1] (setting [5]) and in experiment [1] (setting [6]) were 4290 and 4440, respectively. Besides, the z-score is -0.206 (inactive) in experiment [2] (setting [7]) and -0.161 in experiment [2] (setting [8]).
Turning to `CC1CC[C@H]2C(C)C(O)O[C@H]3O[C@@]4(C)CC[C@@H]1[C@]32OO4` (some centres not stated), the fold change in experiment [1] (setting [3]) is 0.953 (inactive); in experiment [1] (setting [4]), 0.983. Besides, the cell count in experiment [1] (setting [5]) turned out to be 4540; in experiment [1] (setting [6]), 4770. For the same compound, the z-score is -0.379 (inactive) in experiment [2] (setting [7]) and 0.102 in experiment [2] (setting [8]).
On to `CC(O)[C@H]1C(=O)N2C(C(=O)OCOC(=O)C(C)(C)C)=C(SC3CN(C4=NCCS4)C3)C(C)[C@@H]12` (some centres not stated), for which the fold change is 0.943 (inactive) in experiment [1] (setting [3]) and 0.543 in experiment [1] (setting [4]). Besides, the cell count in experiment [1] (setting [5]) amounted to 8990; in experiment [1] (setting [6]), 9530. Further, the z-score in experiment [2] (setting [7]) was -0.198 (inactive); in experiment [2] (setting [8]) it was -0.552.
